# Results from PubChem BioAssay AID2035 (National Center for Advancing Translational Sciences (NCATS), 2009).
# This is one part of the list. Entries that show only a call come without a potency. Active and inactive are the calls of the source. Calls follow the shape of the dose curve; as a rule, active = well fitted inhibition curve with a large enough effect; inconclusive = small, poorly fitted or top-dose-only effect; inactive = flat fitted curve, though single readings scatter.
# Assay: Confirmatory Assay for Inhibitors of Human Galactokinase (GALK): Phenol-HRP redox assay counterscreen
# Settings: Phenol red-HRP H2O2 redox cycling, absorbance 600 nm; series mostly up to 115 µM
# Source text: NIH Molecular Libraries Probe Production Centers Network [MLPCN] NIH Chemical Genomics Center [NCGC] MLPCN Grant: R03 MH085689-01 Assay Submitter (PI): Kent Lai (University of Utah School of Medicine, 50 N Mario Capecchi Drive, Salt Lake City, UT 84132) NCGC Assay Overview: One mM dithiothreitol (DTT) was used as a reducing agent to maintain the galactokinase (GALK) enzyme in its active form in the GALK qHTS screen (AID: 1868). However, it has been shown that in the presence of DTT a number of compounds also undergo redox recyling, generating a significant amount of H2O2 that can oxidize crucial cysteine residues in the enzyme, leading to and a false-positive result. To evaluate and flag redox recycling compounds for compounds re-acquired from the qHTS screen, an endpoint colorimetric assay developed by Johnston et al. was adopted and optimized for a 1536-well plate format. In brief, the assay detects the presence of H2O2 by following the change in absorbance at 600 nm due to oxidation of phenol red (Sigma, cat# 114537) catalyzed by horseradish peroxidase (HRP; Invitrogen). A stop reagent, 1N NaOH was added prior to reading the absorbance. DMSO and different concentrations of hydrogen peroxide (Sigma, cat# 216763) in the GALK buffer were used as negative and positive controls respectively.
# NCGC Assay Protocol Summary: Two uL/well of GALK buffer (20mM HEPES pH8.0, 5 mM MgCl2, 60 mM NaCl, 1 mM DTT, 0.01% BSA final concentration) was dispensed into a 1536-well assay plates (Greiner, black clear bottom plates) with Aurora Discovery BioRAPTR Flying Reagent Dispenser (FRD; Beckton-Dickenson). Compound and control solutions (23 nL each) were transferred to the assay plate in their respective wells using Kalypsys pin tool equipped with a 1536-pin tool head and incubated at room temperature for 30 min. Presence of H2O2 produced by redox cycling compounds was detected by adding 2 uL/well phenol red - HRP detection reagent ([…] phenol red in 1x Hanks Balanced Salt Solution, 25 U/mL HRP final concentrations). After 15 min of room temperature incubation, the reaction was stopped by adding 2 uL/well 1N NaOH and incubated for an additional 1 hr at room temperature. The absorbance at 600 nm was measured using the ViewLux plate reader (Perkin Elmer, Waltham, MA) with 6000 light energy, 2 sec exposure, and 2x binning instrument settings.
row,Compound,Potency
1,CCOC(=O)c1c(C)[nH]c2c1-c1ccccc1C(=O)C2=O,1.19 µM (active)
2,N#Cc1c(N2CCCCC2)nc(N)c2c(N)nc(SCC(=O)O)cc12,18.8 µM (active)
3,N#C/C(=C(/O)Cc1cccc2ccccc12)c1nc2ccccc2s1,inactive
4,Oc1c(Cl)cc(Cl)c(Cl)c1Cc1c(O)c(Cl)cc(Cl)c1Cl,inactive
5,O=C(Nc1nnc(S(=O)(=O)N2CCOCC2)s1)c1cccc(Br)c1,inactive
6,COc1cccc2cc(-c3cc(=O)oc4cc(C)c(O)cc34)oc12,inactive
7,CCS(=O)(=O)C1=NSC2=NC(=O)/C(=C\c3ccc(OS(=O)(=O)c4ccccc4)cc3)C(=N)N21,inactive
